Here are results for 39 compounds from the supplement of paper PMC8975748.

Molecules are shown by their SMILES. Where a name gives a salt, the structure may show the parent alone.

The subject of one test is Saccharomyces cerevisiae BY4741 SeMeCo community. Briefly: z-score of subpopulation abundance vs DMSO median, subpopulation auxotrophic for LM; higher = larger share of this subpopulation than in DMSO controls. The settings on record: 10 µM; 24 h; SM minimal medium; subpopulation (auxotrophy): LM. Put shortly: (§1)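 Scoring was based on each subpopulation's abundance, expressed as a z-score against the vehicle-well median. A Saccharomyces cerevisiae BY4741 community with four plasmids, each restoring one auxotrophy and encoding a distinct fluorescent protein, was pre-grown overnight to OD600 1.0, diluted to 0.3, and added at 70 µl to 384-well plates acoustically predosed with library drugs (10 µM final). It then grew 24 h in minimal SM medium before paraformaldehyde fixation and automated confocal microscopy, with single-auxotroph fluorescent strains setting thresholds and autofluorescence correction.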
Take `CN(C)[C@@H](CCOc1cccc2ccccc12)c1ccccc1` [Dapoxetine HCl]: the “z-score of subpopulation abundance” value was 0.47.
`CC1(C)S[C@@H]2[C@H](NC(=O)Cc3ccccc3)C(=O)N2[C@H]1C(=O)O.CCN(CC)CCOC(=O)c1ccc(N)cc1` [Penicillin G Procaine]: the “z-score of subpopulation abundance” value turned out to be 1.
Same read-out and setting: under `CC(=O)Oc1ccccc1C(=O)O` [Aspirin] stands 0.16; under `C[C@@H]1CC(=O)NN=C1c1ccc(NN=C(C#N)C#N)cc1` [Levosimendan], -0.47.
On the same count and under the same terms, under `CCN1CCC[C@H]1CNC(=O)c1cc(S(N)(=O)=O)ccc1OC` [Levosulpiride] stands -0.65; under `CN1CCN(CCCN2c3ccccc3Sc3ccc(C(F)(F)F)cc32)CC1` [Trifluoperazine 2HCl], -0.04; under `COc1ccc2c(c1)c(CC(=O)OCC(=O)O)c(C)n2C(=O)c1ccc(Cl)cc1` [Acemetacin], -0.54.
The same measure, in the same setting: the result for `CC[C@H]1OC(=O)[C@H](C)[C@@H](O[C@H]2C[C@@](C)(OC)[C@@H](O)[C@H](C)O2)[C@H](C)[C@@H](O[C@@H]2O[C@H](C)C[C@H](N(C)C)[C@H]2O)[C@](C)(O)C[C@@H](C)CN(C)[C@H](C)[C@@H](O)[C@]1(C)O` [Azithromycin] reads 0.27; that for `Clc1ccccc1C(c1ccccc1)(c1ccccc1)n1ccnc1` [Clotrimazole], 1.9.
`C[C@H](NCc1ccc(OCc2cccc(F)c2)cc1)C(N)=O` [Safinamide]: the “z-score of subpopulation abundance” value turned out to be 0.37.
For `C[C@@H](O)[C@H]1C(=O)N2C(C(=O)O)=C([C@H]3CCCO3)S[C@H]12` [Faropenem Sodium], the “z-score of subpopulation abundance” value is -0.23.
For the compound `O=C1CCc2cc(OCCCCc3nnnn3C3CCCCC3)ccc2N1` [Cilostazol], the “z-score of subpopulation abundance” value is -0.83.
Still for that read-out and setting: under `COc1cc(NS(=O)(=O)c2ccc(N)cc2)ncn1` [Sulfamonomethoxine] stands -0.55; under `NC(=O)N1c2ccccc2CC(=O)c2ccccc21` [Oxcarbazepine], 0.14; under `CCCCC(F)(F)[C@@]1(O)CC[C@H]2[C@@H](CC(=O)[C@@H]2CCCCCCC(=O)O)O1` [Lubiprostone], -1.08.
`CCCCCc1ccc(C)cc1O` [Amylmetacresol]: the “z-score of subpopulation abundance” value is -0.71.
For `CCN(CC)CCOC(=O)c1ccc(N)cc1` [Procaine HCl], the “z-score of subpopulation abundance” value was 0.
Consider `N[C@@H]1CONC1=O` [D-Cycloserine], for which the “z-score of subpopulation abundance” value worked out at 0.54.
On the same count and under the same terms, under `COc1ccc2cc(C(=O)O)ccc2c1` [6-Methoxy-2-naphthoic acid] stands -1.51.
For `CCC(=O)c1c(O)cc(O)cc1O` [Flopropione], the “z-score of subpopulation abundance” value came out at 0.21.
Still for that read-out and setting: the result for `Oc1c(Cl)cc(Cl)c(Cl)c1Cc1c(O)c(Cl)cc(Cl)c1Cl` [Hexachlorophene] reads 1.88; that for `CCCCCCCCc1ccc(CCC(N)(CO)CO)cc1` [Fingolimod], -1.42.
For the compound `CC1(C)S[C@@H]2[C@H](NC(=O)[C@H](N)c3ccc(O)cc3)C(=O)N2[C@H]1C(=O)O` [Amoxicillin], the “z-score of subpopulation abundance” value is -0.13.
Turning to `CCCc1nc(C)c2c(=O)nc(-c3cc(S(=O)(=O)N4CCN(CC)CC4)ccc3OCC)[nH]n12` [Vardenafil HCl Trihydrate], the “z-score of subpopulation abundance” value is -1.19.
As to `CC[C@@]1(O)C(=O)OCc2c1cc1n(c2=O)Cc2cc3c(CN(C)C)c(O)ccc3nc2-1` [Topotecan HCl], the “z-score of subpopulation abundance” value is 0.34.
The same measure, in the same setting: under `CCC(C)(C)C(=O)O[C@H]1C[C@@H](C)C=C2C=C[C@H](C)[C@H](CC[C@@H]3C[C@@H](O)CC(=O)O3)[C@H]21` [Simvastatin] stands -0.1; under `COCCCN1CCC(NC(=O)c2cc(Cl)c(N)c3c2OCC3)CC1` [Prucalopride], -0.04; under `CNCC[C@H](Oc1cccc2ccccc12)c1cccs1` [Duloxetine], -0.49.
As for `O=C(Nc1cccc(C2=NCCN2)c1)Nc1cccc(C2=NCCN2)c1` [Imidocarb dipropionate], the “z-score of subpopulation abundance” value is -0.28.
`C[C@H]1c2cccc(O)c2C(O)=C2C(=O)[C@]3(O)C(O)=C(C(N)=O)C(=O)[C@@H](N(C)C)[C@@H]3[C@@H](O)[C@@H]21` [Doxycycline]: the “z-score of subpopulation abundance” value was -0.26.
Still for that read-out and setting: under `CCc1c2c(nc3ccc(OC(=O)N4CCC(N5CCCCC5)CC4)cc13)-c1cc3c(c(=O)n1C2)COC(=O)[C@]3(O)CC` [Irinotecan HCl Trihydrate] stands 0.19.
Regarding `C/C=C\c1ccc(O)c(OC)c1` [Isoeugenol], the “z-score of subpopulation abundance” value is 0.87.

Another test has the same test system. Description: z-score of subpopulation abundance vs DMSO median, subpopulation auxotrophic for HM; higher = larger share of this subpopulation than in DMSO controls. The settings on record: 10 µM; 24 h; SM minimal medium; subpopulation (auxotrophy): HM. In outline:
as §1
`CN(C)[C@@H](CCOc1cccc2ccccc12)c1ccccc1` [Dapoxetine HCl]: the “z-score of subpopulation abundance” value was -0.39.
For `CC(=O)Oc1ccccc1C(=O)O` [Aspirin], the “z-score of subpopulation abundance” value is -0.38.
Regarding `Nc1ccc(S(=O)(=O)Nc2ccnn2-c2ccccc2)cc1` [Sulfaphenazole], the “z-score of subpopulation abundance” value is -0.42.
With `C[C@@H]1CC(=O)NN=C1c1ccc(NN=C(C#N)C#N)cc1` [Levosimendan], the “z-score of subpopulation abundance” value came to 0.22.
`CCN1CCC[C@H]1CNC(=O)c1cc(S(N)(=O)=O)ccc1OC` [Levosulpiride]: the “z-score of subpopulation abundance” value is -0.96.
In the case of `CN1CCN(CCCN2c3ccccc3Sc3ccc(C(F)(F)F)cc32)CC1` [Trifluoperazine 2HCl], the “z-score of subpopulation abundance” value was determined as 0.33.
The same measure, in the same setting: the result for `COc1ccc2c(c1)c(CC(=O)OCC(=O)O)c(C)n2C(=O)c1ccc(Cl)cc1` [Acemetacin] reads 0.71; that for `CC[C@H]1OC(=O)[C@H](C)[C@@H](O[C@H]2C[C@@](C)(OC)[C@@H](O)[C@H](C)O2)[C@H](C)[C@@H](O[C@@H]2O[C@H](C)C[C@H](N(C)C)[C@H]2O)[C@](C)(O)C[C@@H](C)CN(C)[C@H](C)[C@@H](O)[C@]1(C)O` [Azithromycin], -0.55; that for `Clc1ccccc1C(c1ccccc1)(c1ccccc1)n1ccnc1` [Clotrimazole], 6.05.
Regarding `CO/N=C(\C(=O)N[C@@H]1C(=O)N2C(C(=O)O)=C(CSc3nc(=O)c(O)nn3C)CS[C@H]12)c1csc(N)n1` [Ceftriaxone Sodium Trihydrate], the “z-score of subpopulation abundance” value is -1.19.
Same read-out and setting: under `C[C@H](NCc1ccc(OCc2cccc(F)c2)cc1)C(N)=O` [Safinamide] stands 0.41; under `CCOC(=O)C1=C(C)NC(C)=C(C(=O)OC)C1c1cccc(Cl)c1Cl` (stereo not drawn) [Felodipine], 4.69.
Consider `C[C@@H](O)[C@H]1C(=O)N2C(C(=O)O)=C([C@H]3CCCO3)S[C@H]12` [Faropenem Sodium], for which the “z-score of subpopulation abundance” value turned out to be 0.48.
Still for that read-out and setting: under `O=C1CCc2cc(OCCCCc3nnnn3C3CCCCC3)ccc2N1` [Cilostazol] stands -0.41; under `COc1cc(NS(=O)(=O)c2ccc(N)cc2)ncn1` [Sulfamonomethoxine], -1.46; under `Nc1nc2ccc(OC(F)(F)F)cc2s1` [Riluzole], -0.84.
For `NC(=O)N1c2ccccc2CC(=O)c2ccccc21` [Oxcarbazepine], the “z-score of subpopulation abundance” value worked out at 0.
For `CCCCC(F)(F)[C@@]1(O)CC[C@H]2[C@@H](CC(=O)[C@@H]2CCCCCCC(=O)O)O1` [Lubiprostone], the “z-score of subpopulation abundance” value was -0.8.
As to `CCCCCc1ccc(C)cc1O` [Amylmetacresol], the “z-score of subpopulation abundance” value is -0.5.
Take `CCN(CC)CCOC(=O)c1ccc(N)cc1` [Procaine HCl]: the “z-score of subpopulation abundance” value is -0.71.
For the compound `N[C@@H]1CONC1=O` [D-Cycloserine], the “z-score of subpopulation abundance” value was -0.26.
Same read-out and setting: under `CCOC(=O)C1=C[C@]2(CC)CCCN3CCc4c(n1c1ccccc41)[C@@H]32` [Vinpocetine] stands 0.55; under `COc1ccc2cc(C(=O)O)ccc2c1` [6-Methoxy-2-naphthoic acid], 0.22.
Same read-out and setting: the result for `CCC(=O)c1c(O)cc(O)cc1O` [Flopropione] reads 0.19; that for `Oc1c(Cl)cc(Cl)c(Cl)c1Cc1c(O)c(Cl)cc(Cl)c1Cl` [Hexachlorophene], 9.29; that for `CCCCCCCCc1ccc(CCC(N)(CO)CO)cc1` [Fingolimod], -1.86.
For the compound `CC1(C)S[C@@H]2[C@H](NC(=O)[C@H](N)c3ccc(O)cc3)C(=O)N2[C@H]1C(=O)O` [Amoxicillin], the “z-score of subpopulation abundance” value came to 0.32.
On to `CCCc1nc(C)c2c(=O)nc(-c3cc(S(=O)(=O)N4CCN(CC)CC4)ccc3OCC)[nH]n12` [Vardenafil HCl Trihydrate], for which the “z-score of subpopulation abundance” value was 0.87.
For the compound `CC[C@@]1(O)C(=O)OCc2c1cc1n(c2=O)Cc2cc3c(CN(C)C)c(O)ccc3nc2-1` [Topotecan HCl], the “z-score of subpopulation abundance” value came out at 0.51.
As to `CCC(C)(C)C(=O)O[C@H]1C[C@@H](C)C=C2C=C[C@H](C)[C@H](CC[C@@H]3C[C@@H](O)CC(=O)O3)[C@H]21` [Simvastatin], the “z-score of subpopulation abundance” value was 2.47.
On the same count and under the same terms, under `COCCCN1CCC(NC(=O)c2cc(Cl)c(N)c3c2OCC3)CC1` [Prucalopride] stands 0.24; under `CO/N=C(\C(=O)N[C@@H]1C(=O)N2C(C(=O)O)=C(CSc3nc(C)c(CC(=O)O)s3)CS[C@H]12)c1csc(N)n1` [Cefodizime Sodium], -0.46.
On the same count and under the same terms, the result for `CNCC[C@H](Oc1cccc2ccccc12)c1cccs1` [Duloxetine] reads 0.1; that for `C1N2CN3CN1CN(C2)C3` [Methenamine], 1.35; that for `O=C(Nc1cccc(C2=NCCN2)c1)Nc1cccc(C2=NCCN2)c1` [Imidocarb dipropionate], -0.79.
Regarding `C[C@H]1c2cccc(O)c2C(O)=C2C(=O)[C@]3(O)C(O)=C(C(N)=O)C(=O)[C@@H](N(C)C)[C@@H]3[C@@H](O)[C@@H]21` [Doxycycline], the “z-score of subpopulation abundance” value was -0.76.
